Data on 13 sequences can be found in the supplement of paper PMC10681739.

This assay has as its target T1, ETS1 (UniProt P14921).
T1 sequence: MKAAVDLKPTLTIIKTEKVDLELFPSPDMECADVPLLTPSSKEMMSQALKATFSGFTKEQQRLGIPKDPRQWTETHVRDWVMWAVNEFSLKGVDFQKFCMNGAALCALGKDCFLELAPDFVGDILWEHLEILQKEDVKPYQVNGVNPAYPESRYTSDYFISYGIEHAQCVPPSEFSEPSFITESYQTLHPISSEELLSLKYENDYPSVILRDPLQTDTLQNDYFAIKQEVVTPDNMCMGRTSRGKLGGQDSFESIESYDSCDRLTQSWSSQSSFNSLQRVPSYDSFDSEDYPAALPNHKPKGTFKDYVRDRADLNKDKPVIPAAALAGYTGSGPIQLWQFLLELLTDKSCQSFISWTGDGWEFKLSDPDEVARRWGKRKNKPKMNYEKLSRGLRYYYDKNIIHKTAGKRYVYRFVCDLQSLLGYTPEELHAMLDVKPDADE
Nature of the assay: TF binding intensity (PBM fluorescence), negative control probe (arbitrary fluorescence units); higher = stronger binding. Here is the method: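 gcPBM negative-control 36-bp genomic probes lacking TF binding sites. Each was incubated with recombinant human ETS1 or RUNX1 alone and detected by antibody fluorescence. Values are medians over replicate spots (4 spots for the ETS1-RUNX1 arrays, 3 for the ETS1-ETS1 array). The probes sit in constant array flanks that are not printed.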
For “TGAATGAGTCTTTTTTTGGCCATCTCTTTATGATTA (protein concentration 10 nM)”, the TF binding intensity is 132. In turn, “TAGGGAATGGTGAGCTGTGGTTTGTGGCTTCATGGA (protein concentration 1 nM)” yielded a TF binding intensity of 443. Take “TATAAGGGGCTTTTCCCCTTTGGCTCAGCACTTCTC (protein concentration 10 nM)”: the TF binding intensity came to 116. Regarding “TAACAGGGAGATAAAACGGGTGAGAGCCCCCTAGGA (protein concentration 10 nM)”, the TF binding intensity turned out to be 103. In turn, “GAGCCCTTCTGGCCTCCCTGTATAAGTCCAGACTGA (protein concentration 10 nM)” gave a TF binding intensity of 96.9. The figure for “AAGTTAATGAGATATTGTGGTTGTTTGTGTTTGGTT (protein concentration 1 nM)” is 477; for “TCCAGAATTGCAAGGTCTGGGGAGCTGGGTGCCACA (protein concentration 10 nM)” it is 107; for “CCAGCAGCAGTTGTGAATTGGGTAATTTAATGAAAA (protein concentration 10 nM)” it is 116. The figure for “GCCTTGCCTTGGTCATGTTTGACTCTGCCTTCAACT (protein concentration 10 nM)” is 146. As for “TGGCCTGGGAAAGAACCCACAGGCTTCTGGTTGCTG (protein concentration 1 nM)”, the TF binding intensity turned out to be 597. For “GTTTATTGCCCACAACATGTCAGGCACAGTGGGAAG (protein concentration 10 nM)” the value was 132; for “AGAAGCTTGGCTTGGTCTGCGCCTCCTCCCGTGCCT (protein concentration 10 nM)”, 101; for “GTTCATCATCTCTCGTCAAGATGATTAACGACATGG (protein concentration 10 nM)”, 141.
